Results as given in PubChem BioAssay (NCI).
This is part of a sample that, as a whole, favours compounds with a hit. Of some 83,000 tested, about 20% had one in any assay.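 96-well plates, one dose, 48 hours. Percent growth reported; active if below 10.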 A number with no mark means an inactive call. Active and inactive are the calls of the source.

Tested on: MCF7 breast
Assay: NCI-60 one-dose screen, 48 h (100 = growth as untreated, 0 = no growth, -100 = all killed)
Details: 10 µM unless noted
Procedure: Growth inhibition of the MCF7 human tumor cell line is measured as a screen for anti-cancer activity. Cells are grown in 96 well plates and exposed to the test compound for 48 hours. Compounds are tested at a single concentration, which is 10^-5 M for most compounds. The reported endpoint is percent growth (GI% or GIPRCNT), where numbers from 0 - 100% represent growth inhibition, and numbers from -100% - 0 represent cell death. For example, a value of 40 represents 60% growth inhibition. A value of 0 means no net growth occurred over the course of the experiment. A value of -40 indicates 40% of cells at the beginning of the experiment died by the end of the experiment. A value of -100 means all cells are dead at the end of the experiment.
NCI-60 Human Tumor Cell Lines Screen was performed using the standard one-dose NCI protocol, which is described in more detail at https://dtp.cancer.gov/discovery_development/nci-60/default.htm.
Compounds with GIPRCNT values below 10 were considered active. Activity score was based on GIPRCNT using the following formula: […]
Score is 0 for GIPRCNT values of 100 or above, 50 for GIPRCNT values of 0, and 100 for GIPRCNT values of -100.

**Q.** For `C#CC[C@@H]1C[C@]2(C)[C@H]3CC[C@@H]4[C@H]5C(C(=C)C)CC[C@]5(C(=O)NCCCCN)CC[C@@]4(C)[C@]3(C)CC[C@H]2C(C)(C)[C@H]1OC(C)=O` (stereo not given in full), which growth is on record?
**A.** -71.6% (active)

**Q.** For `CNCc1ccccc1CN(CC(=O)Nc1ccc2c(c1)CC1(C2)C(=O)Nc2ncccc21)C(=O)C(C)(C)C` (stereo not given), which growth is on record?
**A.** 102%

**Q.** With `c1ccc(C(CC2=NCCCN2)c2ccccc2)cc1` as the compound, how does the growth read?
**A.** 94.1%

**Q.** `O=C1Nc2ccccc2/C1=C/c1c[nH]c2ccccc12` was tested. Which growth did it give?
**A.** 63.2%

**Q.** How did the growth turn out when `O=C(Nc1cccc(Cl)c1)Nc1cc(C(F)(F)F)ccc1Cl` was run?
**A.** 16.1%

**Q.** `C/C(=N\OC(=O)Nc1cccc(Cl)c1)c1ccccc1` was tested. Which growth did it give?
**A.** 88.1%

**Q.** Which growth does the source give for `COC(=O)CNS(=O)(=O)c1ccc2c(c1)Cc1cc(S(=O)(=O)NCC(=O)OC)ccc1-2` here?
**A.** 95.5%

**Q.** How did the growth turn out when `CC(=O)OC1Oc2ccccc2-c2oc3nc(=N)n(C)c-3cc21` (stereo not given) was run?
**A.** 98.6%

**Q.** With `Cc1ccc(-c2cnc3sc4ccc(Cl)cc4n23)cc1` as the compound, how does the growth read?
**A.** 81.5%

**Q.** With `O=C(O)/C=C(\c1nc2ccc([N+](=O)[O-])cc2[nH]1)c1cc(Cl)ccc1O` as the compound, how does the growth read?
**A.** 13.4%

**Q.** For `O=C(OCc1ccc2c(Br)cc(Br)c(O)c2n1)c1cc2ccccc2[nH]1`, which growth is on record?
**A.** -35.5% (active)

**Q.** Which growth does the source give for `COc1cc(C2=NOC(c3cc(OC)c(OC)c(OC)c3)C2)ccc1OCCCCOc1cc2c(cc1OC)C(=O)N1CCC[C@H]1C=N2` (stereo not given in full) here?
**A.** -5.09% (active)

**Q.** `CC1=NN(c2cccc(S(N)(=O)=O)c2)C(=O)C1` was tested. Which growth did it give?
**A.** 90.4%

**Q.** Which growth does the source give for `COc1cc2nccc(Oc3ccc(NC(=O)C4(C(=O)Nc5ccc(F)cc5)CC4)cc3)c2cc1O` here?
**A.** 51.2%

**Q.** Which growth does the source give for `CCN(CC)CCC(CNc1ccnc2cc(Cl)ccc12)c1ccc(O)cc1` (stereo not given) here?
**A.** 113%

**Q.** How did the growth turn out when `CC1=C(C(=O)Nc2ccc(F)cc2)C(c2ccc(Cl)cc2)C2=C(CC(C)(C)CC2=O)N1` (stereo not given) was run?
**A.** 80.1%

**Q.** Which growth does the source give for `CCN(CC)CCCCCCCNc1cc(OC)cc2c(C)ccnc12` here?
**A.** 27.2%

**Q.** Which growth does the source give for `CNC(=O)c1cc(Oc2ccc(NC(=O)c3nc(S(C)(=O)=O)sc3-c3ccc(F)cc3)cc2)ccn1` here?
**A.** 29.5%

**Q.** For `C/C(=C\C(=N\N=C(N)N)c1ccc(Cl)cc1)c1ccc(Cl)cc1`, which growth is on record?
**A.** -78.4% (active)

**Q.** How did the growth turn out when `CC[C@H](Nc1nc(N)nc(C2CC2)c1C#N)c1nc2cccc(NCc3ccc(C(=O)NO)cc3)c2c(=O)n1-c1ccccc1` was run?
**A.** 4.25% (active)

**Q.** `Cc1ccc(-c2nc3ccccc3c(=O)n2/N=C/c2cccc3ccccc23)cc1` was tested. Which growth did it give?
**A.** 62.9%

**Q.** For `CC(C)(C)NC(=O)C(OC(=O)C1CCc2cc(F)ccc2O1)c1ccccc1Cl` (stereo not given), which growth is on record?
**A.** 97.8%

**Q.** Which growth does the source give for `CSC(=S)N/N=C(\C)c1ccccn1` here?
**A.** 7.66% (active)

**Q.** `COC(=O)c1cc2oc(/C=N/NC(=O)c3cc4oc(-c5cccc(C(F)(F)F)c5)cc4[nH]3)cc2n1Cc1ccccc1` was tested. Which growth did it give?
**A.** 88.8%

**Q.** `C=CCn1c(SCC(=O)Nc2ccc(C(=O)/C=C/c3ccccc3)cc2)nnc1-c1ccc(OC)c(OC)c1` was tested. Which growth did it give?
**A.** 16.5%

**Q.** Which growth does the source give for `N=C(N)c1ccc(-c2ccc(-c3cc(Cl)cc(Cl)c3)o2)nc1` here?
**A.** -67.1% (active)

**Q.** For `COc1ccc2[nH]c(O)c(/C=c3/ccc4c(c3)N=C(c3ccc(F)cc3)N=4)c2c1`, which growth is on record?
**A.** 41.7%

**Q.** Which growth does the source give for `CCNS(=O)(=O)c1ccc(C)cc1` here?
**A.** 94.9%

**Q.** With `O=C(Nc1ccc(OS(=O)(=O)c2ccc(F)cc2)cc1)C12CC3CC(CC(C3)C1)C2` as the compound, how does the growth read?
**A.** 34%

**Q.** Which growth does the source give for `Cc1ccccc1N1C(c2ccccc2)=NNC12C=CC(=O)c1c(O)cccc12` (stereo not given) here?
**A.** 73.5%

**Q.** Which growth does the source give for `CC1(C)CC[C@]2(C(=O)N3CCNCC3)CC[C@]3(C)C(=CC[C@@H]4[C@@]5(C)CCC(=O)C(C)(C)[C@@H]5CC[C@]43C)[C@@H]2C1` here?
**A.** 98.6%

**Q.** With `CC(=O)c1c(O)c(C)c(O)c2c1OC1=CC(=O)/C(=C(/C)N)C(=O)C12C` (stereo not given) as the compound, how does the growth read?
**A.** 85.4%

**Q.** `OC(c1cc2cc(Cl)ccc2c2cc(C(F)(F)F)ccc12)C1CCCCN1` (stereo not given) was tested. Which growth did it give?
**A.** -86.3% (active)

**Q.** With `O=C(CCCCCCc1nc2ccc(Br)cc2[nH]1)NO` as the compound, how does the growth read?
**A.** 1.84% (active)

**Q.** Which growth does the source give for `Cc1cc(C)cc(NC(=O)Cn2nncc2CN2C(=O)CSC2=O)c1` here?
**A.** 93.4%

**Q.** `COC(=O)c1ccc(NC(N)=NCCC(C)(C)c2ccc(C(F)(F)F)cc2)nc1` was tested. Which growth did it give?
**A.** 10%

**Q.** For `COc1ccc(-c2oc(=O)ccc2-c2cc(OC)c(OC)c(OC)c2)cc1F`, which growth is on record?
**A.** 44%

**Q.** How did the growth turn out when `CCOC(=O)c1ccccc1SC(C[N+](=O)[O-])c1ccccc1` (stereo not given) was run?
**A.** 1.05% (active)

**Q.** Which growth does the source give for `Cc1c(O)c(=O)n(-c2ccccc2)n1C` here?
**A.** 101%

**Q.** With `Cc1ccc(CSCc2ccc(C(=O)NC3CC3)o2)cc1` as the compound, how does the growth read?
**A.** 25%
